Assay results from PubChem BioAssay AID651597 (National Center for Advancing Translational Sciences (NCATS), 2012).
“And” between values parts separate entries of the source, which are not always exact repeats. Identical values can stand only once. Out of some 1,100 compounds screened, about 390 (35%) were called active. Roughly 30% stayed inconclusive and do not appear here. The call rests on the fitted dose curve; in most records, active means well fitted inhibition curve with a large enough effect; inconclusive means small, poorly fitted or top-dose-only effect; inactive means flat fitted curve, though single readings scatter. This is one part of the list. Entries that show only a call come without a potency.

These compounds were tested against Luciferin 4-monooxygenase (Photinus pyralis) (UniProt P08659) (assay: qHTS of Nrf2 Activators: Hit Validation in Secondary FLuc Assay). Conditions: firefly luciferase inhibition counter-screen, luminescence; series mostly up to 57.5 µM.
Excerpt: Many diseases have some form of oxidative stress injury and ties to inflammation, causing a host of problems for the patient. The antioxidant response element (ARE) plays an important role in alleviating the harmful effects of oxidative stress. The antioxidant response element (ARE) is a transcriptional regulatory element involved in the activation of genes coding for a number of antioxidant proteins and detoxifying enzymes. These enzymes work in concert to protect tissues from oxidative insults and chemical toxicities in human hepatocytes and immune cells. The protective effects of ARE activation are primarily triggered through Nrf2 (NF-E2-related factor) binding to and activating AREs. It is known that Nrf2 controls the production of over 250 antioxidant and detoxification proteins (Hu et al., 2006), thereby protecting tissues by increasing cellular antioxidant content and suppressing inflammatory signaling pathways. The transcription factor Nrf2 is a central link between oxidative chemicals, such as phenolic antioxidants and electrophilic compounds, and the activation of ARE. Nrf2 levels are constitutively low as a consequence of its interaction with Keap1, which targets its degradation (Zipper and Mulcahy, 2002). Electrophiles react with key cysteine residues in Keap1, releasing Nrf2 and allowing its translocation to the nucleus. Once within the nucleus, Nrf2 complexes with coactivators such as p300, and binds to the AREs to induce gene transcription of cytoprotective enzymes, resulting in the prevention of toxicity. Activation of Nrf2 protects tissues by increasing cellular antioxidant content and suppressing inflammatory signaling pathways. Identifying novel and potent Nrf2 activators by using the AREc32 cell line to detect ARE activation by small molecules will lead to the identification and development of probes to study protective pathways in multiple tissues. These specific probes are essential to study the ARE pathway, and eventually to determine whether this pathway does activate genes that could protect against a host of diseases, including cardiovascular diseases, obesity, diabetes, Alzheimer's, and Parkinson's disease.
This project's aim is to identify novel and potent Nrf2 activators by using the AREc32 cell line to detect ARE activation by small molecules, which will lead to the identification and development of probes to study the ARE pathway. In this counter assay, we aim to identify false positive as identified from this primary assay using an FLuc assay with an inhibiting read-out.
NIH Chemical Genomics Center [NCGC]
NIH Molecular Libraries Probe Centers Network [MLPCN]
Assay Submitter (PI): Curtis Klaassen, University of Kansas Medical Center
Assess whether an activator in the primary assay potentially causes such activation by inhibitor-induced stabilization of the firefly luciferase reporter enzyme by determining whether it inhibits firefly luciferase in the presence of Km concentrations of its substrates (ATP and D-luciferin).
Further: nearly all actives have a fitted effect of over 65% in size.
Potency means the concentration at half of the fitted maximal effect.

Row | Structure (SMILES) | Potency
1 | O=C1/C(=C/c2ccccc2)CCc2ccc(Cl)nc21 | 10.7 µM (active)
2 | Cc1ccc(C(=O)N/N=C/c2ccc(-c3ccc(Br)cc3[N+](=O)[O-])o2)o1 | 3.79 µM (active)
3 | COC(=O)c1sccc1NC(=O)c1cccc(Cl)c1 | inactive
4 | COc1c(Cl)cc(C(=O)NCc2ccco2)cc1Cl | inactive
5 | O=C(Nc1cccn2ncnc12)c1cccc(C(F)(F)F)c1 | inactive
6 | Cc1cc(C)c(C#N)c(SCC(=O)c2ccccc2)n1 | inactive
7 | Clc1cccc(Cc2c(-c3ccccc3)nc3c4ccccc4ccn23)c1 | 6.01 µM (active)
8 | O=C1/C(=C\c2ccc(Cl)cc2)CCC1CNc1ccc(Cl)cc1 (centres undefined) | 19 µM (active)
9 | O=[N+]([O-])c1ccc(/C=[N+](\[O-])[C@@H]2CCCC[C@@H]2/[N+]([O-])=C/c2ccc([N+](=O)[O-])o2)o1 | inactive
10 | CC(/C=C/c1ccco1)=N\NC(=O)CNc1ccc2ccccc2c1 | 15.1 µM (active)
11 | O=c1oc2ccc(Cl)cc2nc1/C=C(\O)c1ccco1 | inactive
12 | CS(=O)(=O)c1nc(S(=O)(=O)c2ccc(Cl)cc2)c(N2CCOCC2)s1 | inactive
13 | Brc1cc(Cc2nnc(-c3ccccc3)o2)c(Br)s1 | inactive
14 | O=C1C=C(Nc2cccc(Cl)c2)CC(c2ccco2)C1 (centres undefined) | inactive
15 | Cn1ccsc1=NC(=O)c1ccc([N+](=O)[O-])o1 | inactive
16 | COc1ccc(Cl)cc1NC(=O)CSc1c2c(nc3ccccc13)CCC2 | inactive
17 | O=c1oc2ccccc2nc1/C=C(\O)c1ccc(Br)cc1 | 6.01 µM (active)
18 | COc1ccc(NC(=O)c2cc(-c3ccco3)on2)c(OC)c1 | inactive
19 | Cc1ccc(CNC(=O)c2sccc2-n2cccc2)cc1 | inactive
20 | O=C(NC(=S)Nc1ccc(Cl)cn1)c1cccs1 | 0.151 µM (active)
21 | CCc1ccc(/C=C/c2c([N+](=O)[O-])c(=O)n(C)c(=O)n2C)cc1 | inactive
22 | O=C1C(=Cc2ccco2)CCCC1=Cc1ccco1 | 2.69 µM (active)

Row | Structure (SMILES) | Potency
23 | CC(OC(=O)/C=C/c1ccc2ccccc2n1)C(=O)Nc1ccc(S(N)(=O)=O)cc1 (centres undefined) | inactive
24 | O=C(CCS(=O)(=O)c1ccccc1)Nc1nc2ccc(F)cc2s1 | inactive
25 | Cc1cccc2cc3c(nc12)-c1ccccc1C3=O | 10.7 µM (active)
26 | CC(=O)Nc1ccc2nc(NC(=O)c3ccco3)sc2c1 | 2.39 µM (active)
27 | C1=C(c2ccc(-c3ccccc3)cc2)Nc2ncnn2C1c1ccco1 (centres undefined) | 10.7 µM (active)
28 | O=C(Nc1cccc([N+](=O)[O-])c1)c1[nH]ncc1Cl | 9.53 µM (active)
29 | COc1ccc(OC)c2sc(NC(=O)CCS(=O)(=O)c3ccccc3)nc12 | inactive
30 | O=C(Nc1nccs1)c1cc(-c2ccco2)nc2ccccc12 | 6.01 µM (active)
31 | Nc1ccc(S(=O)(=O)Nc2nccc(/C=C/c3cccc(Br)c3)n2)cc1 | inactive
32 | CC1CCc2c(cc(-c3ccccc3)n2-c2ccc(C(=O)NC(C)C)cc2)C1 (centres undefined) | inactive
33 | Cc1ccc(S(=O)(=O)c2nc(S(C)(=O)=O)sc2N2CCOCC2)cc1 | inactive
34 | C/C(=N\NC(=O)c1cccc(Br)c1)c1ccccn1 | 8.49 µM (active)
35 | COc1ccc(Nc2nc(C)nc3sc4c(c23)CCC4)cc1O | inactive
36 | O=C(c1ccc([N+](=O)[O-])o1)N1CCN(c2nc3c(Cl)cccc3s2)CC1 | inactive
37 | c1ccc(-c2ccc3c(c2)NC(C2Nc4cc(-c5ccccc5)ccc4O2)O3)cc1 (centres undefined) | inactive
38 | COc1ccc(C2NC(=S)NC3=C2CCCC3=C2SCCS2)cc1 (centres undefined) | inactive
39 | Oc1ccccc1C=NN=C1c2ccccc2-c2ccccc21 | 4.26 µM (active)
40 | COC(=O)c1ccc2nc(-c3ccco3)c(Cc3cccc(Cl)c3)n2c1 | 12 µM (active)
41 | COc1nc2ccc(C)cc2cc1-c1noc(-c2ccccc2)n1 | inactive
42 | CCOC(=O)Cc1csc(NC(=O)/C=C/c2ccco2)n1 | 4.26 µM (active)
43 | CCCS(=O)(=O)c1nc(S(=O)(=O)c2ccc(C)cc2)c(N2CC(C)OC(C)C2)s1 (centres undefined) | inactive
44 | Cc1nc2sc(C(=O)c3ccccc3)c(N)c2c2c1CCCC2 | 1.9 µM (active)

Row | Structure (SMILES) | Potency
45 | Cc1nc2ccccc2c(=O)n1NCc1cc(Br)cs1 | inactive
46 | O=C(NC(=S)Nc1ccccc1O)c1ccccc1Cl | 8.49 µM (active)
47 | COc1ccc2oc3ccccc3c(=O)c2c1 | 8.49 µM (active)
48 | O=C(/C=C/c1ccccc1)Nc1ncn[nH]1 | 10.7 µM (active)
49 | O=C1c2cccc3cccc(c23)C(=O)N1CCCN(C(=O)c1cccs1)c1cccc(F)c1 | inactive
50 | CCC1C/C(=C/c2cccs2)C(=O)/C(=C/c2cccs2)C1 (centres undefined) | inactive
51 | Oc1ccccc1Nc1nc2ccccc2n2nnnc12 | 10.7 µM (active)
52 | O=C(Nc1nc2ccc(F)cc2s1)c1ccc([N+](=O)[O-])o1 | 2.13 µM (active)
53 | Cc1csc(-c2ccc3cc(Cl)cc(Cl)c3n2)n1 | 2.69 µM (active)
54 | Fc1cc(F)c2nc(Nc3nc4cc5c(cc4s3)OCO5)sc2c1 | 5.36 µM (active)
55 | CCn1c(=NC(=O)c2ccco2)sc2cccc(F)c21 | 6.01 µM (active)
56 | c1ccc(-c2cc3c(ccc4nonc43)nn2)cc1 | inactive
57 | Cc1c(=O)n(OCc2ccccc2)c2ccccc2[n+]1[O-] | inactive
58 | O=C(Nc1cc2nn(-c3ccccc3)nc2cc1Cl)c1ccco1 | 0.849 µM (active)
59 | O=C(CSc1nnc2c(n1)[nH]c1ccccc12)NCc1ccco1 | 19 µM (active)
60 | c1ccc(N2CC3CCc4ccccc4C3=N2)cc1 (centres undefined) | 3.01 µM (active)
61 | COc1ccc(Cl)cc1NC(=O)c1cc(C)no1 | inactive
62 | O=C(Nc1ccccc1F)c1cc(-c2ccco2)nc2ccccc12 | 10.7 µM (active)
63 | Cc1ccc2c(N)c(C(=O)c3ccccc3)sc2n1 | 9.53 µM (active)
64 | O=[N+]([O-])c1cnccc1-n1nnc2ccccc21 | inactive
65 | Clc1ccc(C=Cc2ccccn2)c(Cl)c1 | 0.338 µM (active)
66 | CCCc1cc(C(N)=O)c(NC(=O)c2ccco2)s1 | 3.01 µM (active)

Row | Structure (SMILES) | Potency
67 | Cc1cc(SCC(=O)N/N=C/c2ccco2)nc2ccccc12 | inactive
68 | N#C/C(=C(/O)c1ccco1)c1nc2ccccc2s1 | 2.39 µM (active) and 2.69 µM (active)
69 | Cc1cccc2nc3c(nc12)-c1ccccc1C3=O | inactive
70 | CC(=O)Cn1nnc2sc(-c3ccccc3)cc2c1=O | 6.01 µM (active) and 5.36 µM (active)
71 | O=[N+]([O-])c1ccccc1/C=C/C=N/n1c(-c2ccco2)n[nH]c1=S | 7.57 µM (active)
72 | COC(=O)c1ccccc1NC(=O)c1cccs1 | inactive
73 | Brc1cc(Br)c2nc(-c3cccs3)ccc2c1 | 3.01 µM (active)
74 | COc1cc2c(cc1Cl)/C(=C\CCN(C)C)c1ccccc1S2 | inactive
75 | COc1cccc(C2=CC(c3cccs3)n3nnnc3N2)c1 (centres undefined) | inactive
76 | Cc1cc(Br)cn2c(Cc3ccccc3)c(-c3ccco3)nc12 | 9.53 µM (active)
77 | COc1ccc(Cl)cc1NC(=O)c1cc(-c2ccco2)on1 | inactive
78 | O=C(Nc1nc(-c2ccncc2)cs1)c1ccco1 | 12 µM (active)
79 | COc1ccc(N2CCCC2)c(NC(=O)c2ccc([N+](=O)[O-])o2)c1 | inactive
80 | S=c1[nH]nc(COc2ccccc2)n1/N=C/C(Cl)=C/c1ccccc1 | 19 µM (active)
81 | COc1ccc(C(C)=O)cc1OCc1ccccc1 | inactive
82 | O=C1N/C(=C\c2ccsc2)C(=O)N1Cc1ccc(F)cc1 | inactive
83 | COCCNC(=O)c1ccc(-n2c(-c3ccccc3)cc3c2CCC(C)C3)cc1 (centres undefined) | inactive
84 | Cc1ccc(O)c(NC(=O)c2cccc(NC(=O)c3ccco3)c2)c1 | 12 µM (active)
85 | Cc1nc2nc(-c3ccccc3)nn2c(C)c1Cl | 3.38 µM (active)
86 | COc1ccc(NC(=O)CSc2ccc(-c3ccco3)nn2)c(OC)c1 | 3.38 µM (active)
87 | O=C(CN1CC(=O)Oc2ccccc21)OCC(=O)c1ccc(F)cc1 | inactive
88 | Cc1ccc(Cn2c(/C=C/c3ccco3)nc3ccccc32)cc1 | 6.01 µM (active)

Row | Structure (SMILES) | Potency
89 | CCOc1c(Br)cc(C(N)=O)cc1OCc1ccccc1 | inactive
90 | COc1ccc(N=Nc2ccc(O)c3ncccc23)cc1 | 9.53 µM (active)
91 | c1ccc(C2=Nn3c(nnc3-c3ccco3)SC2)cc1 | 26.9 µM (active)
92 | [O-][n+]1onc2c1CCc1c-2nn(-c2ccccc2Cl)[n+]1[O-] | inactive
93 | Cc1cccc(NC(=O)C2CC(=O)N/C(=N/N=C/c3ccco3)S2)c1 (centres undefined) | inactive
94 | O=C(Nc1ccc(OC(F)F)cc1)c1ncc(Cl)c(Cl)c1Cl | inactive
95 | Cc1cc(NC(=S)NC(=O)c2ccco2)c2ccccc2n1 | inactive
96 | COc1ccc(Cl)cc1NC(=O)c1ccco1 | inactive
97 | Cc1nc(C)c(C(=O)N/N=C/c2ccco2)s1 | inactive
98 | Cc1ccnc(SCC(=O)c2ccc(Br)cc2)c1C#N | 6.01 µM (active)
99 | O=C1C(=Cc2ccccc2Cl)CCc2ccccc21 | 0.169 µM (active)
100 | O=C(COCc1cc(-c2ccc(F)cc2)on1)Nc1cc(Cl)ccc1O | inactive
101 | O=C(NC(=S)Nc1cccc2cccnc12)c1cccs1 | 0.953 µM (active)
102 | O=C1C2C(C(=O)N1/N=C/c1ccc([N+](=O)[O-])o1)C1C=CC2C12CC2 (centres undefined) | inactive
103 | COc1cccc(C(=O)Oc2ccccc2/C=C\C(=O)c2cc3ccccc3o2)c1 | 1.51 µM (active)
104 | N#CC(C(=O)NCc1ccco1)c1nc2ccccc2nc1N1CCOCC1 (centres undefined) | inactive
105 | COc1ccc(-c2cc3ccccc3oc2=O)cc1NC(=O)c1ccc([N+](=O)[O-])o1 | inactive
106 | Cc1cc(C)c(C#N)c(OCC(=O)c2ccc(Br)cc2)n1 | inactive
107 | Cc1[nH]c2ccccc2c1N=Nc1ccccc1C(=O)O | 8.49 µM (active)
108 | COC(=O)c1sccc1NC(=O)c1ccccc1 | inactive
109 | CCN(CC)c1ccc2c(c1)oc(=O)c1c(Cl)cc(=O)oc12 | 6.01 µM (active)
